# Assay results taken from the supplement of paper PMC8285479.
# Counter-ions that a name gives are not always drawn. ± gives the standard deviation of the averaged measurements. The full ranking holds about 1,900 compounds; the median of “normalised cell viability (NPI; 0 = phenylarsine oxide control, 1 = DMSO control)” is about 1, and the lowest 2% start at about 0.039. This is one part of a sample in which the lowest values are shown more often than they occur.
# Tested on: NCI-H1944
# Assay: normalised cell viability (NPI; 0 = phenylarsine oxide control, 1 = DMSO control) (fraction of DMSO control); NCI-H1944 is a non-small cell lung cancer line; higher = more viable cells (less compound toxicity)
# Settings: 6 days
# [1] = glucocorticoid arm: hydrocortisone 2.75 uM co-treatment, compound 1 µM
# [2] = glucocorticoid arm: hydrocortisone 2.75 uM co-treatment, compound 5 µM
# [3] = glucocorticoid arm: hydrocortisone 2.75 uM pre-treated 2 days and continued, compound 1 µM
# [4] = glucocorticoid arm: hydrocortisone 2.75 uM pre-treated 2 days and continued, compound 5 µM
# [5] = glucocorticoid arm: vehicle, compound 1 µM
# [6] = glucocorticoid arm: vehicle, compound 5 µM
# 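Also: CTB read-out in 384-well plates, triplicate wells, NPI normalised per plate against 1 µM phenylarsine oxide (0) and 0.1% DMSO (1) controls.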
smiles,measurement,setting,value
CN/C(=N\c1ccc(C2=NNC(=O)CC2C)cc1)NC#N (stereo unspecified),normalised cell viability,[1],0.9943 ± 0.0046
same,normalised cell viability,[2],0.992 ± 0.018
same,normalised cell viability,[3],0.875 ± 0.22
same,normalised cell viability,[4],0.9957 ± 0.0051
same,normalised cell viability,[5],0.995 ± 0.005
same,normalised cell viability,[6],0.997 ± 0.0052
CCN1C(=CC(C)=O)Sc2ccc(OC)cc21,normalised cell viability,[1],0.982 ± 0.01
same,normalised cell viability,[2],0.823 ± 0.013
same,normalised cell viability,[3],0.994 ± 0.017
same,normalised cell viability,[4],0.839 ± 0.021
same,normalised cell viability,[5],1.01 ± 0.01
same,normalised cell viability,[6],0.983 ± 0.017
Cc1cc(N2CCOCC2)cc2[nH]c(-c3c(NCC(O)c4cccc(Cl)c4)cc[nH]c3=O)nc12 (stereo unspecified),normalised cell viability,[1],0.277 ± 0.0085
same,normalised cell viability,[2],0.205 ± 0.011
same,normalised cell viability,[3],0.3733 ± 0.0021
same,normalised cell viability,[4],0.267 ± 0.0095
same,normalised cell viability,[5],0.753 ± 0.051
same,normalised cell viability,[6],0.263 ± 0.036
CCCCCCCCCCCCCCCC(=O)NCC(COP(=O)([O-])OCC[N+](C)(C)C)OCC (racemic) [rac-2-Ethoxy-3-hexadecanamido-1-propylphosphocholine],normalised cell viability,[1],1.01 ± 0.01
same,normalised cell viability,[2],1.09 ± 0.023
same,normalised cell viability,[3],1.007 ± 0.0058
same,normalised cell viability,[4],1.113 ± 0.0058
same,normalised cell viability,[5],1.013 ± 0.0058
same,normalised cell viability,[6],1.02 ± 0.011
CN1CCC[C@@H]1Cc1c[nH]c2ccc(CCS(=O)(=O)c3ccccc3)cc12 [Eletriptan HBr],normalised cell viability,[1],1.013 ± 0.0058
same,normalised cell viability,[2],1.03 ± 0.015
same,normalised cell viability,[3],1.01 ± 0.01
same,normalised cell viability,[4],1.02 ± 0.021
same,normalised cell viability,[5],1.002 ± 0.0067
same,normalised cell viability,[6],1.002 ± 0.0072
COc1ccc(NC(=O)c2ccc(-c3ccc(-c4noc(C)n4)cc3C)cc2)cc1N1CCN(C)CC1,normalised cell viability,[1],1.006 ± 0.0063
same,normalised cell viability,[2],0.000294 ± 0.00029
same,normalised cell viability,[3],1.02 ± 0.01
same,normalised cell viability,[4],0.00887 ± 0.01
same,normalised cell viability,[5],0.9987 ± 0.0023
same,normalised cell viability,[6],0.000181 ± 0.0015
COc1ccccc1N1CCN(CCCCNC(=O)c2ccc3ccccc3c2)CC1,normalised cell viability,[1],0.9887 ± 0.0098
same,normalised cell viability,[2],0.984 ± 0.026
same,normalised cell viability,[3],0.998 ± 0.014
same,normalised cell viability,[4],0.988 ± 0.032
same,normalised cell viability,[5],0.9913 ± 0.0029
same,normalised cell viability,[6],0.961 ± 0.033
CCCCCCCCCCCCCCCc1cccc(O)c1C(=O)O [Anacardic acid],normalised cell viability,[1],1 ± 0.015
same,normalised cell viability,[2],1.02 ± 0.0063
same,normalised cell viability,[3],1.01 ± 0.012
same,normalised cell viability,[4],1.02 ± 0.022
same,normalised cell viability,[5],1 ± 0.024
same,normalised cell viability,[6],1.01 ± 0.019
S=C(S)N1CCCC1 [Ammonium pyrrolidinedithiocarbamate],normalised cell viability,[1],1 ± 0.015
same,normalised cell viability,[2],0.994 ± 0.024
same,normalised cell viability,[3],1.01 ± 0.018
same,normalised cell viability,[4],1.004 ± 0.01
same,normalised cell viability,[5],1.002 ± 0.0076
same,normalised cell viability,[6],0.416 ± 0.095
N=c1ccn2c(n1)O[C@H]1[C@H](O)[C@@H](CO)O[C@H]12 [Ancitabine hydrochloride],normalised cell viability,[1],0.16 ± 0.012
same,normalised cell viability,[2],0.103 ± 0.012
same,normalised cell viability,[3],0.652 ± 0.079
same,normalised cell viability,[4],0.211 ± 0.0064
same,normalised cell viability,[5],0.0511 ± 0.0082
same,normalised cell viability,[6],0.0465 ± 0.00057
Nc1cc(C(F)(F)F)c(-c2cc(N3CCOCC3)nc(N3CCOCC3)n2)cn1,normalised cell viability,[1],0.6 ± 0.048
same,normalised cell viability,[2],0.203 ± 0.0045
same,normalised cell viability,[3],0.713 ± 0.038
same,normalised cell viability,[4],0.411 ± 0.029
same,normalised cell viability,[5],0.613 ± 0.059
same,normalised cell viability,[6],0.0297 ± 0.0061
FC(F)c1nc2ccccc2n1-c1nc(N2CCOCC2)nc(N2CCOCC2)n1,normalised cell viability,[1],0.649 ± 0.029
same,normalised cell viability,[2],0.627 ± 0.013
same,normalised cell viability,[3],0.603 ± 0.038
same,normalised cell viability,[4],0.702 ± 0.054
same,normalised cell viability,[5],0.691 ± 0.048
same,normalised cell viability,[6],0.831 ± 0.028
CS(=O)(=O)N1CCc2c(-c3cnc(N)nc3)nc(N3CCOCC3)nc21,normalised cell viability,[1],0.528 ± 0.021
same,normalised cell viability,[2],0.513 ± 0.01
same,normalised cell viability,[3],0.552 ± 0.058
same,normalised cell viability,[4],0.627 ± 0.034
same,normalised cell viability,[5],0.491 ± 0.024
same,normalised cell viability,[6],0.651 ± 0.064
CSc1nc(N)c2ncn([C@@H]3O[C@H](COP(=O)(O)OP(=O)(O)O)[C@@H](O)[C@H]3O)c2n1 [2-Methylthioadenosine diphosphate trisodium],normalised cell viability,[1],1.007 ± 0.0058
same,normalised cell viability,[2],1.02 ± 0.026
same,normalised cell viability,[3],1.01 ± 0.012
same,normalised cell viability,[4],1.06 ± 0.082
same,normalised cell viability,[5],0.9917 ± 0.0072
same,normalised cell viability,[6],1 ± 0.017
C[C@@H]1C(=O)O[C@H]2C[C@@]34[C@H]5C[C@@H](C(C)(C)C)[C@]36[C@@H](OC(=O)[C@@H]6O)O[C@@]4(C(=O)O5)[C@]21O [Ginkgolide A],normalised cell viability,[1],0.9947 ± 0.0084
same,normalised cell viability,[2],0.986 ± 0.01
same,normalised cell viability,[3],0.994 ± 0.016
same,normalised cell viability,[4],0.997 ± 0.02
same,normalised cell viability,[5],1.002 ± 0.0072
same,normalised cell viability,[6],0.9947 ± 0.0051
CCc1c(C(=O)NCCc2ccc(N3CCCCC3)cc2)[nH]c2ccc(Cl)cc12,normalised cell viability,[1],1.01 ± 0.018
same,normalised cell viability,[2],0.993 ± 0.021
same,normalised cell viability,[3],1.027 ± 0.0058
same,normalised cell viability,[4],0.999 ± 0.011
same,normalised cell viability,[5],1 ± 0.0095
same,normalised cell viability,[6],0.982 ± 0.012
NCC=CC(=O)O (stereo in doubt) [cis-4-Aminocrotonic acid],normalised cell viability,[1],0.992 ± 0.0092
same,normalised cell viability,[2],0.993 ± 0.015
same,normalised cell viability,[3],0.9857 ± 0.0042
same,normalised cell viability,[4],0.9765 ± 0.0092
same,normalised cell viability,[5],0.973 ± 0.0079
same,normalised cell viability,[6],0.9753 ± 0.0086
C[C@H]1C[C@H]2[C@@H]3CCC4=CC(=O)C=C[C@]4(C)[C@@]3(Cl)[C@@H](O)C[C@]2(C)[C@@]1(O)C(=O)CO [Beclomethasone],normalised cell viability,[1],0.998 ± 0.0017
same,normalised cell viability,[2],1.02 ± 0.01
same,normalised cell viability,[3],1.01 ± 0.01
same,normalised cell viability,[4],1
same,normalised cell viability,[5],0.803 ± 0.031
same,normalised cell viability,[6],0.738 ± 0.039
CC(C)[C@H](C(=O)Nc1ccc(C(=O)NO)cc1)c1ccccc1,normalised cell viability,[1],0.752 ± 0.021
same,normalised cell viability,[2],0.00258 ± 0.00047
same,normalised cell viability,[3],0.897 ± 0.021
same,normalised cell viability,[4],0.00754 ± 0.0016
same,normalised cell viability,[5],0.172 ± 0.0081
same,normalised cell viability,[6],0.00052 ± 0.00049
CCCCN(Cc1ccc(C(=O)NO)cc1)C(=O)Nc1ccccc1 [Nexturastat A],normalised cell viability,[1],0.949 ± 0.017
same,normalised cell viability,[2],0.9863 ± 0.0097
same,normalised cell viability,[3],0.97 ± 0.02
same,normalised cell viability,[4],0.963 ± 0.027
same,normalised cell viability,[5],1.001 ± 0.009
same,normalised cell viability,[6],0.967 ± 0.014
N#CC(=C(/N)Sc1ccccc1N)/C(C#N)=C(\N)Sc1ccccc1N,normalised cell viability,[1],1.02 ± 0.011
same,normalised cell viability,[2],1.08 ± 0.025
same,normalised cell viability,[3],0.976 ± 0.016
same,normalised cell viability,[4],1.01 ± 0.027
same,normalised cell viability,[5],1.023 ± 0.0058
same,normalised cell viability,[6],1.02 ± 0.015
CC#CCOC(=O)c1c(C)nc2sc3c(c2c1N)CCC(O)C3 (stereo unspecified),normalised cell viability,[1],1.02 ± 0.021
same,normalised cell viability,[2],1 ± 0.019
same,normalised cell viability,[3],1.03 ± 0.038
same,normalised cell viability,[4],1.03 ± 0.017
same,normalised cell viability,[5],1.013 ± 0.0058
same,normalised cell viability,[6],1.013 ± 0.0058
"COC1=C(OC)C(=O)c2ccccc2C1=O [2,3-Dimethoxy-1,4-naphthoquinone]",normalised cell viability,[1],0.994 ± 0.01
same,normalised cell viability,[2],0.905 ± 0.047
same,normalised cell viability,[3],0.994 ± 0.0066
same,normalised cell viability,[4],0.956 ± 0.01
same,normalised cell viability,[5],0.997 ± 0.0027
same,normalised cell viability,[6],0.8913 ± 0.0032
CCCCCC[C@@H]([C@@H](C)O)n1cnc2c(N)ncnc21 [erythro-9-(2-Hydroxy-3-nonyl)adenine hydrochloride],normalised cell viability,[1],0.999 ± 0.001
same,normalised cell viability,[2],0.992 ± 0.024
same,normalised cell viability,[3],0.987 ± 0.012
same,normalised cell viability,[4],0.997 ± 0.023
same,normalised cell viability,[5],0.973 ± 0.0053
same,normalised cell viability,[6],0.9777 ± 0.0055
CCCCCCCCCCCCCCCCCCOCC(COP(=O)([O-])OCC[N+](C)(C)C)OC (stereo unspecified),normalised cell viability,[1],1.006 ± 0.0063
same,normalised cell viability,[2],0.993 ± 0.015
same,normalised cell viability,[3],0.9897 ± 0.0011
same,normalised cell viability,[4],0.989 ± 0.028
same,normalised cell viability,[5],0.9853 ± 0.0049
same,normalised cell viability,[6],0.9957 ± 0.0059
CC(C)c1ccccc1Cc1cc(C(=O)Nc2ccc(S(=O)(=O)c3ccccc3C(C)(C)C)cc2)c(O)c(O)c1O,normalised cell viability,[1],0.9933 ± 0.0099
same,normalised cell viability,[2],0.826 ± 0.049
same,normalised cell viability,[3],0.998 ± 0.014
same,normalised cell viability,[4],0.961 ± 0.018
same,normalised cell viability,[5],1.007 ± 0.0058
same,normalised cell viability,[6],0.813 ± 0.033
CC(=O)NCC(=O)N1[C@@H]2CC[C@H]1c1ccc(Nc3ncc(C(F)(F)F)c(NC4CCC4)n3)cc12,normalised cell viability,[1],0.712 ± 0.0091
same,normalised cell viability,[2],0.552 ± 0.019
same,normalised cell viability,[3],0.83 ± 0.0095
same,normalised cell viability,[4],0.717 ± 0.01
same,normalised cell viability,[5],0.301 ± 0.018
same,normalised cell viability,[6],0.201 ± 0.017
C/C(=C\c1csc(C)n1)[C@@H]1C[C@@H]2O[C@]2(C)CCC[C@H](C)[C@H](O)[C@@H](C)C(=O)C(C)(C)[C@@H](O)CC(=O)N1 [Ixabepilone],normalised cell viability,[1],0.132 ± 0.012
same,normalised cell viability,[2],0.146 ± 0.018
same,normalised cell viability,[3],0.484 ± 0.023
same,normalised cell viability,[4],0.477 ± 0.05
same,normalised cell viability,[5],0.0322 ± 0.0044
same,normalised cell viability,[6],0.032 ± 0.004
CC(C)C[C@@H]1NC(=O)[C@@H](C(C)C)NC(=O)[C@@H]2CCCN2C(=O)[C@@H](CC(=O)O)NC(=O)[C@@H](Cc2c[nH]c3ccccc23)NC1=O,normalised cell viability,[1],1.01 ± 0.014
same,normalised cell viability,[2],1 ± 0.018
same,normalised cell viability,[3],1.02 ± 0.025
same,normalised cell viability,[4],1.003 ± 0.0061
same,normalised cell viability,[5],0.9943 ± 0.005
same,normalised cell viability,[6],1.013 ± 0.0058
Cc1ncc(-c2ccnc(Nc3ccc(S(C)(=O)=O)cc3)n2)n1C(C)C,normalised cell viability,[1],0.584 ± 0.057
same,normalised cell viability,[2],0.062 ± 0.0037
same,normalised cell viability,[3],0.705 ± 0.061
same,normalised cell viability,[4],0.319 ± 0.083
same,normalised cell viability,[5],0.191 ± 0.045
same,normalised cell viability,[6],0.0177 ± 0.0014
"CN(C)CCC(c1ccc(Cl)cc1)c1ccccn1 (single isomer, unassigned; (+)) [(+)-Chlorpheniramine maleate]",normalised cell viability,[1],0.9827 ± 0.0045
same,normalised cell viability,[2],0.997 ± 0.012
same,normalised cell viability,[3],0.979 ± 0.004
same,normalised cell viability,[4],1.005 ± 0.0071
same,normalised cell viability,[5],0.968 ± 0.011
same,normalised cell viability,[6],0.978 ± 0.003
